In PubChem BioAssay AID1852 (Sanford-Burnham Center for Chemical Genomics, 2009):
Screen size: about 2,500 compounds; about 1,100 (44%) were called active. So high a share suggests a set chosen from earlier hits. The list shows a part of the results. Values without a mark were called inactive.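 Rule for the calls: active = inhibition above 50% at 4 µM in the single-point screen; inactive = inhibition of 50% or less.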

Experiment: blockers of TNF-a NF-kB luciferase induction – cell-based, HEK293T NF-kB-Luc, luminescence, selectivity assay for NOD1/NOD2 signaling inhibitor project, primary screen (AID 1852)
Conditions: TNF-a induced, 14 h, at 4 µM, hits give high values

| SMILES | inhibition |
| --- | --- |
| CC(=O)c1c(C)n(-c2ccccc2)c2ccc(O)cc12 | 68% (active) |
| Oc1c(Cl)cc(Cl)cc1/C=C/c1ccc2cccc(O)c2n1 | 37.4% |
| CCOC(=O)c1sc2nc(CSc3ccccc3)[nH]c(=O)c2c1C | -7.9% |
| COc1cccc(N(C(=O)CCl)C(C(=O)NCCc2ccccc2)c2cccs2)c1 (configuration not stated) | 81.5% (active) |
| O=C(c1cc(COc2c(F)cccc2F)on1)N1CCC(c2ccncc2)CC1 | 41.3% |
| COc1ccc(N(C(=O)CCl)C(C(=O)NCCc2ccccc2)c2cccs2)cc1 (configuration not stated) | 60.3% (active) |
| N#C/C(=C(/O)COC(=O)CSc1ccc(Cl)cc1)c1nc2ccccc2[nH]1 | 93.2% (active) |
| Cc1ccc(C)c(N2CCN(C(=O)C34CC5CC(C3)CC(n3nnc(C)n3)(C5)C4)CC2)c1 | 25.2% |
| Cn1cc(C(=O)CCl)c2ccccc21 | 77.1% (active) |
| O=C(COc1cccc2ccccc12)Nc1ccc(Cl)cc1C(=O)O | -62.6% |
| Cc1ccc(C(=O)NC(=C(Cl)Cl)S(=O)(=O)c2ccc(Cl)cc2)cc1 | 63.9% (active) |
| Cc1ccc(CSC(Nc2ccc(F)cc2)=C(C#N)C#N)cc1 | 74.6% (active) |
| O=C1CCSc2ccc(Cl)cc2N1Cc1cccc(Cl)c1 | 17.4% |
| COc1ccc(-c2cc(=O)oc3cc(OC(=O)C4CCCCC4)c(Cl)cc23)cc1 | 95.3% (active) |
| Cc1ccc(-n2nc3c(=O)n(C(C)C(=O)NCCC4=CCCCC4)nc(C)c3c2C)cc1 (configuration not stated) | 54.3% (active) |
| Cc1ccc(C(=O)N/N=C/c2ccc([N+](=O)[O-])s2)cc1 | 66.9% (active) |
| Cc1cccc(N2CCN(C(=S)NCCc3ccccc3)CC2)c1C | -31.3% |
| Cn1c2ccccc2c(=O)c2c(=O)n(C3CCCCC3)c(-c3cccs3)nc21 | 23.4% |
| CCCCCCCCC[n+]1cccc2c3ccccc3ccc21 | 83.9% (active) |

| SMILES | inhibition |
| --- | --- |
| Cc1ccc(SCc2cc(=O)[nH]c(SCC(=O)Nc3cc(Cl)ccc3Cl)n2)cc1 | 28.1% |
| O=C(N/N=C/c1ccc([N+](=O)[O-])s1)c1cccc(Br)c1 | 66.8% (active) |
| O=C(Nc1nnc(S(=O)(=O)N2CCCCCC2)s1)c1ccc(Cl)cc1 | -43% |
| CCC(C)(C)c1ccc(Oc2ccc(N)cc2)cc1 | 75.5% (active) |
| Cc1ccc(/C=C2/SC(=S)N(CCCC(=O)Nc3ccc(O)cc3)C2=O)cc1 | -26% |
| COc1ccc(OC)c(/C=C2\S/C(=N/NC(=O)c3ccc4ccccc4c3)NC2=O)c1 | -2.1% |
| O=C1C=C(N2CCOCC2)c2ccccc2C1=O | 23.7% |
| COc1ccc(C)cc1NC(=O)c1sc2ncnc(N3CCN(c4ccccn4)CC3)c2c1C | -10% |
| O=C(Nc1ccc(-c2cn3ccsc3n2)cc1)c1ccc(F)c(S(=O)(=O)N2CCOCC2)c1 | 30.4% |
| CC(C)c1ccc(S(=O)(=O)c2cc3cc(Br)ccc3oc2=O)cc1 | 32.3% |
| COc1cccc(NC(=O)CN(C)CC(=O)Nc2ccc(C)c([N+](=O)[O-])c2)c1 | 42.8% |
| O=C(Nc1cc(C(F)(F)F)cc(C(F)(F)F)c1)Nc1cnn(-c2ccc([N+](=O)[O-])cc2)c1C(F)(F)F | 48.5% |
| O=C(O)c1cccc(-c2ccc(/C=N/n3cnc4sc5c(c4c3=O)CCCC5)o2)c1 | -30.8% |
| CCN1C/C(=C/c2cccc([N+](=O)[O-])c2)C(=O)/C(=C/c2cccc([N+](=O)[O-])c2)C1 | 106% (active) |
| N=C1SCC(=O)N1c1ncc(Cc2ccc(F)cc2)s1 | 109% (active) |
| CCc1cc2c3c(c1)C(C)CC(C)(C)N3C(=O)/C2=C1\SC(=O)NC1=O (configuration not stated) | 6.9% |
| Cc1cc2nc(-c3ccc(SCc4ccccn4)nc3)[nH]c2cc1C | 78.5% (active) |
| COc1ccc(-n2c(Cc3cccn3C)nnc2SCC(=O)Nc2cccc(F)c2)cc1 | 59.1% (active) |
| CCN(Cc1ccccc1)S(=O)(=O)c1ccc(C(=O)Nc2nnc(C3CC3)o2)cc1 | 92.7% (active) |

| SMILES | inhibition |
| --- | --- |
| COc1ccc(C)cc1NC(=O)CN(C)S(=O)(=O)c1ccc2c(c1)c(=O)n(C)c(=O)n2C | 19.7% |
| CS(=O)(=O)c1ccc2nc(NC(=O)c3cccc(NS(=O)(=O)c4ccc(F)c(F)c4)c3)sc2c1 | -0.8% |
| Cc1cc(N/N=C/c2ccccc2[N+](=O)[O-])nc(-n2nc(C)cc2C)n1 | 1.1% |
| O=C(Nc1ccc(F)c([N+](=O)[O-])c1)c1cccs1 | 4.2% |
| CCSc1nc2c(c(=O)[nH]c(=O)n2C)n1C/C=C(/C)Cl | 11.6% |
| O=C(N/N=C/c1ccc([N+](=O)[O-])o1)c1cc2ccccc2o1 | 52.9% (active) |
| O=C(/C=C/c1ccncc1)c1ccc2c(c1)OCCO2 | -1.4% |
| COc1ccc(C(=O)CN2C(=O)c3ccccc3S2(=O)=O)cc1 | 92.1% (active) |
| CCc1cccc(CC)c1NC(=O)CN1CCc2cc(OC)c(OC)cc2C1 | 23.9% |
| Oc1cccc(/C=N/Nc2ccc(Cl)nn2)c1O | -18% |
| COc1ccc(C(=O)N/N=C/c2ccc(OC(=O)c3cccc4ccccc34)c([N+](=O)[O-])c2)cc1 | 41.6% |
| COc1cccc(NC(=O)Nc2nc(-c3ccc(OC)c(OC)c3)cs2)c1 | 100% (active) |
| Cc1ccc(/C=C/c2ccc(N(C)C)cc2)[n+](C)c1 | 28.5% |
| Cc1ccccc1NC(=O)/C=C/c1ccc([N+](=O)[O-])s1 | 104% (active) |
| COc1ccc(CN(C)S(=O)(=O)c2nnc(NC(=O)c3cccc(F)c3)s2)cc1 | 29.9% |
| Cc1cc(NC(c2cccnc2)c2ccc3cccnc3c2O)no1 (configuration not stated) | 99.8% (active) |
| Nc1nc(CSc2nc3ccccc3s2)nc(Nc2ccccc2)n1 | -3% |
| Cc1cc(Br)ccc1NC(=O)c1cnc(N2CCN(c3ccccn3)CC2)c2ccccc12 | 73.3% (active) |
| COc1cccc(-n2nc(C#N)c(Cl)cc2=O)c1 | 45.7% |
